Screens deposited in PubChem by several laboratories.
In the library only some 2.9% were active in any assay of this set; here they are far more common.
Peg3 promoter = reduces Peg3 promoter-driven luciferase expression in HeLa; HeLa PEG-Prom luciferase reporter, luminescence, overnight; inhibition, % at 20 µM; 360,000 tested, 1.7% active;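 active means inhibition of at least 50% at 20 µM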
KKLEB cytotox = counter-screen for CF NF-kB inhibitors: cytotoxicity; KKLEB CF airway cells viability, ATPlite luminescence, overnight; active compounds read low; cells stimulated with P. aeruginosa culture filtrate; activity change (cytotoxicity), % at 5 µM; 360,000 tested, 0.36% active;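 active means corrected activity change at or below -50% at 5 µM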
Shn3 3UTR inh = Schnurri-3 reporter inhibition in Clone20 osteoblasts | 360,000 tested, 0.52% active | Clone20 osteoblast Shn3 3'UTR firefly luciferase, 24 h | AID 588674 | inhibition, % at 12.5 µM;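 active means mean inhibition of at least 75% with every replicate also reaching 75%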;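 further: 0% = median of neutral control wells and 100% = pilot-screen positive control compound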
CF NFkB inh = inhibitors of cystic fibrosis induced NF-kB | AID 588850 | KKLEB NF-kB-GFP reporter, PAF-induced, GFP fluorescence overnight | 360,000 tested, 0.86% active | inhibition, % at 5 µM;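 active means at least 50% inhibition at 5 µM, scaled per plate between neutral and stimulator controls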;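 further: PAF is a Pseudomonas aeruginosa culture filtrate used as stimulus; plate controls were PAF-stimulated DMSO wells for no effect and unstimulated DMSO wells for full effect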
HIF-2a block = inhibitors of HIF-2a; 786-0 RCC cells HIF-2a reporter, luciferase luminescence, overnight; inhibition, % at 18.8 µM; 360,000 tested, 0.72% active; AID 624352;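 active means inhibition of the luminescence signal of 40% or more relative to plate controls, in a single-dose primary screen at 18.75 µM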
EBV LMP1 NFkB = reduces LMP1-driven NF-kappaB luciferase signal | LMP1-induced NF-kappaB luciferase reporter cells, luminescence | inhibition, % at 12.5 µM | 350,000 tested, 0.69% active; in the data active means inhibition above about 41%;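 further: 0% = neutral control wells and 100% = reference inhibitor control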
An asterisk follows results filed as active; / = not tested or not shown.

SMILES	Peg3 promoter	KKLEB cytotox	Shn3 3UTR inh	CF NFkB inh	HIF-2a block	EBV LMP1 NFkB
COc1ccc(CCNc2ncnc3sc(C)cc23)cc1OC	12	-3	89*	5	7	26
Cc1cnc(C(=O)OCC(=O)Nc2ccc(Oc3ccccc3)cc2)cn1	-17	-12	-30	0	-12	6
Cc1c(NS(=O)(=O)c2cccc(C(=O)OCC(=O)N(C)C3CCCCC3)c2)c(=O)n(-c2ccccc2)n1C	13	-6	39	4	12	5
O=c1cc(N=Nc2ccc(Cl)cc2)[nH]c(=O)[nH]1	111*	-7	65	68*	14	1
Nc1ccc[n+](CC(=O)c2ccccc2)c1	4	-2	-11	2	4	-2
COc1ccc(S(=O)(=O)N/N=C\c2ccccc2F)cc1	5	-5	-8	10	9	-1
CC12CCC(=O)C=C1CCC1C2C(O)CC2(C)C(c3csc(N)n3)CCC12 (centres undefined)	3	-8	86*	7	2	11
O=c1cc(-c2cccc(Br)c2)oc2cccc(O)c12	-71	8	-17	-49	1	9
CC(C)C[C@H]1CN=C(N(C)C)N1CC(C)C	-17	21	19	-12	12	4
CCOc1ccc(Br)cc1C1=CC(=O)C[C@H](c2ccc(OC)cc2)C1	24	-20	94*	36	15	2
Cc1c(C(=O)N2CCN(c3ccc([N+](=O)[O-])cc3)CC2)oc2ccccc12	24	4	12	11	1	1
Cc1cc(C)nc(-n2nc(C)cc2NC(=O)c2cccc(S(=O)(=O)N3CCOCC3)c2)n1	9	-10	0	-29	23	8
CCCCn1c(=N)n(CC(O)COc2ccccc2)c2ccccc21 (centres undefined)	32	-5	68	3	20	-3
COc1cc(OC)c2c(-c3cccc(-c4ccc(CO)cc4)c3)cc(=O)oc2c1	16	-15	10	57*	19	10
CC(NC(=O)c1ccc(C(F)(F)F)cc1)C(c1ccccc1)N1CCOCC1 (centres undefined)	-7	5	-2	10	-4	8
CCOC(=O)N1CCC(N(CCN(C)C)C(=S)Nc2cc(C)cc(C)c2)CC1	14	7	21	9	20	4
Cn1c(CCN2CCCCC2)nc2cc(NC(=O)COc3ccc(Cl)cc3)ccc21	20	-11	-20	-5	2	29
CCN(CC)CCCNC(=O)CSc1c2c(nc3cc(Cl)ccc13)CCCC2	96*	-6	5	21	15	-2
Cc1c(CCCl)c(Cl)n2c(nc3ccccc32)c1C#N	101*	-85*	99*	78*	84*	66*
O=C(N[C@@H](Cc1ccccc1)C(=O)OCc1ccccc1)c1nc[nH]c1C(=O)N1CCNCC1	-11	-17	-12	21	12	4
COc1ccccc1/C=C/CN1CCC(n2nccc2NC(=O)CCc2ccccc2)CC1	15	-4	86*	-8	7	4
CN(Cc1ccccc1)CC(O)COc1ccc(CNCc2ccc(Cl)s2)cc1 (centres undefined)	54*	-13	24	8	24	-8
c1ccc(Cc2c(C3CCCCC3)nc3c4ccccc4ccn23)cc1	/	/	/	/	-197	/
FC(F)(F)c1nc(-c2cccs2)ncc1-c1nnnn1-c1ccc(Cl)cc1	69*	2	86*	4	6	25
Nc1ccc(Oc2ccccc2-c2ccccc2)cc1	49	6	/	0	91*	29
SMILES	Peg3 promoter	KKLEB cytotox	Shn3 3UTR inh	CF NFkB inh	HIF-2a block	EBV LMP1 NFkB
O=C1Nc2ccc(Br)cc2C12NNc1ccccc1O2 (centres undefined)	67*	7	-17	-83	-26	-24
COC(=O)c1cc(C)nc2c1C(=O)C(=O)C=C2N1CCOCC1	100*	-58*	99*	88*	83*	14
CC(=O)Nc1ccc(C(=O)N2CCCCC2c2cc(C(=O)NC(C)C)no2)cc1 (centres undefined)	-3	-6	-17	-44	-1	/
CC(C)CCNC(=O)CNC(=S)N(Cc1ccccc1)Cc1cccnc1	16	10	2	-2	9	1
COCc1ccc(C(=O)N2CCCC(CCC(=O)NCc3ccccc3F)C2)o1 (centres undefined)	-23	-9	-19	12	-23	-25
CCC1CCCCN1CCCNC(=O)c1ccc(/C=C2/Sc3ccccc3NC2=O)cc1 (centres undefined)	99*	-3	22	6	-33	13
CC(C)Nc1nnc(SCC(=O)Nc2ccc3c(c2)C(=O)c2ccccc2C3=O)s1	87*	-5	12	-48	-306	-21
NC(Cc1ccccc1)c1csc(Nc2ccc(C(F)(F)F)cn2)n1 (centres undefined)	100*	3	21	1	5	/
COc1ccc(NC(=O)CNC(=O)Cc2cccc3ccccc23)cc1	-5	-5	-12	21	5	-7
CN(CC(=O)NCCc1ccccc1)S(=O)(=O)c1ccccc1	-35	2	7	24	-16	1
CCOc1cc(/C=C2/C(=O)ON=C2C)ccc1OCc1ccc(F)cc1	65*	8	57	-13	-1	0
O=C(Nc1ccc([N+](=O)[O-])cc1)c1nc[nH]c1C(=O)NC1CCCCC1	49	-51*	39	35	19	1
O=C(O)c1ccc(NC2=C/C(=N/S(=O)(=O)c3cccs3)c3ccccc3C2=O)cc1	-4	-21	18	87*	13	-6
CCCNCC1C(Oc2ccc(Cl)cc2Cl)C(=O)N1c1cccc(C)c1C (centres undefined)	62*	-13	28	20	6	-6
CC(=O)c1ccc(N2CCN(Cc3nc(Cc4ccccc4)no3)CC2)cc1	4	-2	15	12	19	-5
O=C(c1cccc(F)c1)N1CCN(C(=O)c2cc3ncc(Br)cn3n2)CC1	16	13	-18	-10	2	-7
CCCCN1/C(=C/c2cccc[n+]2C)Sc2cc(NC(C)=O)ccc21	7	7	6	-2	5	0
Cc1noc(C)c1NC(=O)Nc1ccc2c(c1)C(=O)N([C@@H](C)CO)C[C@@H](C)[C@H](CN(C)C(=O)Nc1cccc3ccccc13)OCCCC[C@H](C)O2	14	10	17	5	-4	-5
COC(=O)c1c[nH]c2c1-c1cc(C(=O)OCc3ccccc3)n(S(=O)(=O)c3ccc(C)cc3)c1C(=O)C2=O	82*	-21	-15	86*	8	1
COc1ccc(C(=O)CC(=O)C(=O)Nc2ccc(C)cc2Cl)cc1	21	2	7	-19	11	7
COC(=O)c1cn(C(=O)/C=C/c2ccc(OC)c(OC)c2)c2ccccc12	82*	-16	-38	12	-86	-33
